Source: PubChem (National Center for Advancing Translational Sciences (NCATS))
CHX counter: Cycloheximide Counterscreen for Small Molecule Inhibitors of Shiga Toxin; max response, %; actives 12% (n = 300,000); cell reporter, cycloheximide protein synthesis inhibition counterscreen; AID 2314, 2010; in the data active = max response mostly above about 13%, no sharp cut-off; inactive = mostly below about 14%; also: read at 38.3 µM for the half of the compounds with a filed dose; 0% is about no effect
LmPK inhibitor: qHTS Assay for Inhibitors of Leishmania Mexicana Pyruvate Kinase (LmPK) | purified LmPK, Kinase-Glo ATP luminescence, 1 h | Potency, µM (series often up to 57.5 µM), for inactives: at the highest dose activity change, negative = inhibition, hits mostly inhibitors | actives 0.37% (n = 290,000); also: potency is read from the fitted curve at half-maximal effect; % is scaled to controls: 0 for no effect and ±100 for the full control effect
Target sequence (Q27686 whole entry, looked up): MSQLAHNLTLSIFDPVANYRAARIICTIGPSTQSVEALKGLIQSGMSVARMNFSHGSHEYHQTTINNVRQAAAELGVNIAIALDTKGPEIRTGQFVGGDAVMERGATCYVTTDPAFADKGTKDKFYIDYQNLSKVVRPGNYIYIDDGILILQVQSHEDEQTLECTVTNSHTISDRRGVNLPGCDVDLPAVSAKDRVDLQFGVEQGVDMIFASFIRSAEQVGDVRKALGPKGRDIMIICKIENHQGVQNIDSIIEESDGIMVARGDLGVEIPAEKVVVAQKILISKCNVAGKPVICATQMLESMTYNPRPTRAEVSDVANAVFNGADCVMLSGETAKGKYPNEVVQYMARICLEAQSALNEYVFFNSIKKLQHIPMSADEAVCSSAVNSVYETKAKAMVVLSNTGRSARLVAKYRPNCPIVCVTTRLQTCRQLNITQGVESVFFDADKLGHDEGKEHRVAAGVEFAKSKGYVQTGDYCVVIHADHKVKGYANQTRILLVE
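Purified LmPK (0.1 nM) with 0.5 mM PEP and 0.1 mM ADP in imidazole buffer pH 7.2 with MgCl2/KCl, 1 h at room temperature. ATP formed was read by luciferase luminescence and normalized to no-enzyme and uninhibited controls.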
Sm TGR inh: qHTS Assay for the Inhibitors of Schistosoma Mansoni Peroxiredoxins; actives 3% (n = 360,000); purified TGR, DTNB reduction, TNB absorbance 405 nm; Potency, µM (top dose mostly 114 µM), without a hit: top-dose activity change, negative = inhibition, usual class: inhibitors; also: potency is read from the fitted curve at half-maximal effect; % is scaled to controls: 0 for no effect and ±100 for the full control effect; nearly all actives have a fitted effect of over 60% in size
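Kinetic colorimetric format: TGR-catalysed, NADPH-driven DTNB reduction monitored via TNB absorbance. Enzyme dispensed at 20 nM; compound exposure 15 min at room temperature before reaction start.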
Tb PYK inh: qHTS of Trypanosoma Brucei Inhibitors | pyruvate kinase (Trypanosoma brucei), Q57TT1 | TbPYK enzyme, Kinase-Glo Plus ATP luminescence, 45 min | Potency, µM (top dose mostly 76.8 µM), for inactives: at the top dose activity, negative = inhibition, hits mostly inhibitors | actives 0.12% (n = 410,000) | AID 624173, 2012; also: potency is read from the fitted curve at half-maximal effect; % is scaled to controls: 0 for no effect and ±100 for the full control effect; nearly all actives have a fitted effect of over 50% in size
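Assay buffer: 50 mM TEA pH 7.2, 100 mM KCl, 10 mM MgCl2, 0.05% BSA, 0.01% Tween-20. Pyruvate kinase from T. brucei plus substrate met compound, then ADP (130 uM final). Luminescence was read post 45 min RT.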
Shiga inhibitor: A qHTS for Small Molecule Inhibitors of Shiga Toxin. AID 2315, 2010. Vero cells, Shiga toxin protein synthesis inhibition reporter. actives 9.2% (n = 290,000). inhibition, % at 38.7 µM; in the data active = inhibition mostly above about 28%, no sharp cut-off; inactive = mostly below about 43%; also: 0% is about no effect
Giardia FBPA inh: qHTS Assay for Inhibitors of Fructose-1,6-bisphosphate Aldolase from Giardia Lamblia | purified Giardia FBPA | AID 2451, 2010 | actives 0.71% (n = 290,000) | Potency, µM (titrated, usually from 59.6 µM), for inactives: top-dose activity, negative = inhibition, most hits filed as inhibitors; also: potency is read from the fitted curve at half-maximal effect; % is scaled to controls: 0 for no effect and ±100 for the full control effect; nearly all actives have a fitted effect of over 55% in size
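Giardia FBPA (40 nM reagent) was preincubated 10 min at RT with compound (up to 57.5 uM final), then substrate plus GAPDH/TPI/NAD/arsenate coupling system with diaphorase/resazurin was added; resorufin fluorescence (525/598 nm) was read after 20 min.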
Numbers without * were called inactive; ? = inconclusive; . = no result given; [ ] = another dose, or the depositor's remark. This is one part of a sample in which hits are shown more often than they occur. Unless noted, calls follow the shape of the dose curve; as a rule, active = well fitted curve in the direction sought with a large enough effect; inconclusive = small, poorly fitted or top-dose-only effect, or another doubt; inactive = no such curve, though single readings can be large; an effect the other way counts as inactive or inconclusive.

SMILES	CHX counter	LmPK inhibitor	Sm TGR inh	Tb PYK inh	Shiga inhibitor	Giardia FBPA inh
Cc1ccc(C(=O)Nc2ccc(S(=O)(=O)NCc3ccco3)cc2)cc1	38*	10%	50µM*	-3%	36*	-4%
O=C(/C=C/c1ccco1)N1CCN(S(=O)(=O)c2cccc([N+](=O)[O-])c2)CC1	.	.	.	-13%	.	.
CSc1ccc(-c2nc(CSCC(=O)N3CCOCC3)c(C)o2)cc1	27*	-5%	8%	-13%	108*	-9%
COc1ccc(CC(=O)NCc2cccc(Cl)c2)cc1S(=O)(=O)N1CCOCC1	.	.	.	2%	.	.
O=C(CSc1cn(CC(=O)N2CCCCC2)c2ccccc12)NCc1ccc(F)cc1	.	.	0%	-18%	.	.
Cc1ccn2c(=O)c(C(=O)NCCc3ccc(S(N)(=O)=O)cc3)c(O)nc2c1	.	.	0%	-3%	.	.
CC1CCCCN1C(=O)CN1CCN(S(=O)(=O)c2ccc(Br)cc2Cl)CC1 (stereo not drawn)	.	.	3%	-1%	.	.
CC(Cl)C(=O)c1c[nH]c2ccccc12 (stereo not drawn)	-2	5%	-10%	-1%	-5	0%
COc1cc(NC(=O)Cc2ccccc2)ccc1NC(=O)c1ccco1	14	-2%	-5%	-3%	19	-4%
NC(=O)c1cc(N2C(=O)C=CC2=O)ccc1Cl	20	7%	0.4µM*	?	-2	-10%
Nc1cccc(C(=O)N/N=C/c2ccsc2)c1	33*	-5%	-2%	-2%	54*	-1%
O=C(CSc1cn(CCNC(=O)c2cccc(C(F)(F)F)c2)c2ccccc12)Nc1ccc2c(c1)OCCO2	.	.	6%	-7%	.	.
CC1CC(C)CN(CCCNC(=O)c2ccc3nc(N4CCCCC4)sc3c2)C1 (stereo not drawn)	17*	-5%	-14%	-4%	15*	-9%
CCOc1ccc(-n2cc(-c3ccc(OC)c(OC)c3)[nH]c2=S)cc1	10	?	-31%	1.1µM*	25	0%
CCC(=O)N1CCN(c2nc3ccccc3s2)CC1	23*	-6%	-1%	0%	36	0%
CCN(Cc1ccccc1)Cc1c(O)ccc2oc(C)c(C(=O)Nc3ccccc3C)c12	.	.	-35%	-8%	.	.
O=C(Nc1cc(Cl)cc(Cl)c1)c1ccc(F)c(S(=O)(=O)N2CCCCCC2)c1	.	.	-3%	7%	.	.
O=C(Nc1ccccn1)c1sc2cc([N+](=O)[O-])ccc2c1Cl	21*	-9%	0%	?	59*	2%
CNC(=O)Nc1ccc(Cl)cc1	21*	-1%	0%	-4%	18	6%
CS(=O)(=O)N1CCN(c2cnn(-c3ccccc3)c(=O)c2Cl)CC1	-5	0%	1%	-1%	3	4%
O=C(Nc1cccc2cccnc12)c1cc(F)c(F)cc1Cl	29*	1%	12%	1%	.	-6%
CC(=O)Nc1nccc(-c2cc(-c3ccccc3)no2)n1	30*	-13%	-8%	0%	53*	2%
COc1cc(C2CC(=O)N3CN(Cc4ccco4)CSC3=C2C#N)ccc1OCc1ccccc1 (stereo not drawn)	1	-7%	0%	?	18	?
CCOC(=O)c1c(C)[nH]c(C(=O)N2CCCC(C(=O)c3ccccc3OC)C2)c1C (stereo not drawn)	12*	2%	-4%	0%	27	-2%
Cc1ccc(/C=C/C(=O)N2CCc3ccccc3C2)cc1	11*	1%	-2%	-16%	12	-11%
CC(C)c1nc2ccc(NC(=O)C3CCCCC3)cc2[nH]1	6	0%	1%	-10%	19	-4%
CC(=O)c1cccc(NC(=O)c2sc3nc4c(cc3c2N)CCCC4)c1	.	.	-1%	0%	.	.
COc1ccc(NC(=O)C(c2ccccn2)N(C(C)=O)c2ccc(C)cc2)cc1 (stereo not drawn)	16*	-3%	-4%	4%	60*	-11%
